In PubChem BioAssay (EPA / NIEHS):
Calls of active or inactive are those of the source. How the source made its calls: active means hit-call score of the fitted dose curve at least 0.9, where 1 is the maximum; inactive means score below 0.9.

Experiments:
Settings in all cases: mRNA level, 48 h; actives raise or lower the signal
MYC, MYC (gene 4609) = assay: LTEA_HepaRG_MYC: Life Technologies and Expression Analysis (LTEA) Assay for MYC using HepaRG (AID 2283518)
Outline: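 Differentiated HepaRG cells exposed 48 h in serum-free induction medium to 8 concentrations (top 100 uM, half-log steps; 0.5% DMSO), duplicate. MYC mRNA measured by Fluidigm qRT-PCR, normalized to ACTB, GAPDH, POLR2A; bidirectional fit versus DMSO.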

[1] = read-out: matrix metalloproteinase-3 (MMP3), MMP3 (gene 4314); assay: LTEA_HepaRG_MMP3: Life Technologies and Expression Analysis (LTEA) Assay for matrix metalloproteinase-3 (MMP3) using HepaRG (AID 2283519)
Outline: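 Human liver HepaRG cultures received chemicals (top concentration 100 uM, 0.5% DMSO) for 48 h in duplicate. MMP3 mRNA induction or loss was then assessed via TaqMan qRT-PCR with housekeeping-gene normalisation.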

[2] = read-out: Paternally Expressed 10 (PEG10), PEG10 (gene 23089); assay: LTEA_HepaRG_PEG10: Life Technologies and Expression Analysis (LTEA) Assay for Paternally Expressed 10 (PEG10) using HepaRG (AID 2283520);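 on AC50: PEG10 transcript by qRT-PCR normalised to ACTB GAPDH and POLR2A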
Outline: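 qRT-PCR read-out: PEG10 mRNA normalised to three housekeeping genes, fitted bidirectionally against 0.5% DMSO vehicle. HepaRG cells received test chemicals for 48 h in serum-free induction medium, 8 points, top 100 uM, half-log steps.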

[3] = read-out: Nuclear factor NF-kappa-B p105 subunit (Homo sapiens) (UniProt P19838); assay: LTEA_HepaRG_NFKB1: Life Technologies and Expression Analysis (LTEA) Assay for Nuclear Factor Kappa B Subunit 1 (NFKB1) using HepaRG (AID 2283521);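 further: TaqMan qRT-PCR transcript normalised to ACTB GAPDH and POLR2A housekeeping genes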
Outline: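 Differentiated human HepaRG cells were exposed for 48 h in serum-free induction medium to eight concentrations (top 100 uM, half-log steps, 0.5% DMSO), in duplicate. NFKB1 mRNA was measured by TaqMan qRT-PCR, normalized to ACTB/GAPDH/POLR2A, and fitted bidirectionally against DMSO.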

[4] = read-out: Protein phosphatase 2A (PPP2R4), PTPA (gene 5524); assay: LTEA_HepaRG_PPP2R4: Life Technologies and Expression Analysis (LTEA) Assay for Protein phosphatase 2A (PPP2R4) using HepaRG (AID 2283522)
Outline: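 HepaRG, 48 h exposure, 8-pt half-log series from 100 uM, 0.5% DMSO vehicle, duplicates. Readout: PPP2R4 mRNA, Fluidigm qRT-PCR, housekeeping-normalized. Bidirectional curve fit vs DMSO baseline.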

[5] = read-out: Phosphatase and tensin (PTEN), PTEN (gene 5728); assay: LTEA_HepaRG_PTEN: Life Technologies and Expression Analysis (LTEA) Assay for Phosphatase and tensin (PTEN) using HepaRG (AID 2283523)
Outline: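 Expression of PTEN is quantified in the human liver line HepaRG following two days of dosing (top concentration 100 uM, half-log dilutions, 0.5% DMSO). Values derive from bidirectional curve fitting relative to DMSO controls.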

[6] = read-out: solute carrier (SLC22A1), SLC22A1 (gene 6580); assay: LTEA_HepaRG_SLC22A1: Life Technologies and Expression Analysis (LTEA) Assay for solute carrier (SLC22A1) using HepaRG (AID 2283524)
Outline: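 Transcript induction or suppression of SLC22A1 in human HepaRG cultures is scored after 48 h chemical treatment, with DMSO (0.5%) as baseline for bidirectional fitting. Concentrations span eight half-log points topping at 100 uM.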

[7] = read-out: Pyruvate Dehydrogenase Kinase 4 (PDK4), PDK4 (gene 5166); assay: LTEA_HepaRG_PDK4: Life Technologies and Expression Analysis (LTEA) Assay for Pyruvate Dehydrogenase Kinase 4 (PDK4) using HepaRG (AID 2283525)
Outline: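 Eight-point, half-log concentration series (max 100 uM, 0.5% DMSO) applied to differentiated HepaRG cells for 48 h in duplicate. Endpoint: PDK4 mRNA induction or repression by qRT-PCR against DMSO baseline.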

[8] = read-out: NAD(P)H dehydrogenase [quinone] 1 (NQO1), NQO1 (gene 1728); assay: LTEA_HepaRG_NQO1: Life Technologies and Expression Analysis (LTEA) Assay for NAD(P)H dehydrogenase [quinone] 1 (NQO1) using HepaRG (AID 2283526)
Outline: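 qRT-PCR read-out (Fluidigm TaqMan), normalized to three housekeeping genes, after 48 h chemical exposure of HepaRG cells. Concentrations: eight points, top 100 uM, half-log steps, 0.5% DMSO vehicle. Gain or loss of signal fitted relative to DMSO.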

[9] = read-out: Nuclear factor erythroid 2-related factor 2 (Homo sapiens) (UniProt Q16236); assay: LTEA_HepaRG_NFE2L2: Life Technologies and Expression Analysis (LTEA) Assay for Nuclear factor erythroid 2-related factor 2 (NFE2L2) Transcription Factor using HepaRG (AID 2283527)
Outline: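 Human liver HepaRG line treated in duplicate for 48 h with an eight-point series topping at 100 uM. Gene expression of NFE2L2 by qRT-PCR, bidirectionally fitted against the vehicle control.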

[10] = read-out: succinate dehydrogenase complex iron sulfur subunit B (SDHB), SDHB (gene 6390); assay: LTEA_HepaRG_SDHB: Life Technologies and Expression Analysis (LTEA) Assay for succinate dehydrogenase complex iron sulfur subunit B (SDHB) using HepaRG (AID 2283528)
Outline: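 HepaRG, 48 h exposure, 8-pt half-log series from 100 uM in 0.5% DMSO, duplicates. Readout: SDHB mRNA by Fluidigm qRT-PCR vs housekeeping genes; bidirectional fit relative to DMSO.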

[11] = read-out: Signal transducer and activator of transcription 3 (Homo sapiens) (UniProt P40763); assay: LTEA_HepaRG_STAT3: Life Technologies and Expression Analysis (LTEA) Assay for Signal transducer and activator of transcription (STAT3) using HepaRG (AID 2283529)
Outline: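 In this transcriptional endpoint, HepaRG cultures receive test chemicals at up to 100 uM for 48 h, tested in duplicate. STAT3 mRNA is normalized to ACTB, GAPDH and POLR2A.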

[12] = read-out: solute carrier (SLCO1B1), SLCO1B1 (gene 10599); assay: LTEA_HepaRG_SLCO1B1: Life Technologies and Expression Analysis (LTEA) Assay for solute carrier (SLCO1B1) using HepaRG (AID 2283530)
Outline: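 Differentiated human HepaRG cells were exposed for 48 h in serum-free induction medium to eight half-log concentrations, top 100 uM, in 0.5% DMSO. SLCO1B1 mRNA was measured by qRT-PCR, normalized to ACTB, GAPDH and POLR2A, and fitted bidirectionally against DMSO.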

[13] = read-out: sulfotransferase 2A1 (SULT2A1), SULT2A1 (gene 6822); assay: LTEA_HepaRG_SULT2A1: Life Technologies and Expression Analysis (LTEA) Assay for sulfotransferase 2A1 (SULT2A1) using HepaRG (AID 2283531)
Outline: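 HepaRG human liver cells, 48 h exposure in serum-free induction medium to 8 half-log concentrations topping at 100 µM (0.5% DMSO), duplicate wells. SULT2A1 mRNA measured by TaqMan qRT-PCR, normalized to ACTB/GAPDH/POLR2A; bidirectional fit against DMSO.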

[14] = read-out: Transforming Growth Factor (TGFA), TGFA (gene 7039); assay: LTEA_HepaRG_TGFA: Life Technologies and Expression Analysis (LTEA) Assay for Transforming Growth Factor (TGFA) using HepaRG (AID 2283532)
Outline: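 Gene expression of TGFA was quantified by qRT-PCR after human HepaRG cells were treated for 48 h with test chemicals (eight concentrations, highest 100 uM, 0.5% DMSO). Activity in either direction was fitted relative to DMSO.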

[15] = read-out: Transforming Growth Factor (TGFB1), TGFB1 (gene 7040); assay: LTEA_HepaRG_TGFB1: Life Technologies and Expression Analysis (LTEA) Assay for Transforming Growth Factor (TGFB1) Transporter using HepaRG (AID 2283533)
Outline: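 Differentiated HepaRG cells exposed 48 hr in serum-free induction medium to eight half-log concentrations up to 100 uM (0.5% DMSO), duplicate; TGFB1 mRNA by TaqMan qRT-PCR normalised to ACTB, GAPDH, POLR2A; bidirectional fit against DMSO.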

TIMP1, TIMP1 (gene 7076) = assay: LTEA_HepaRG_TIMP1: Life Technologies and Expression Analysis (LTEA) Assay for TIMP1 using HepaRG (AID 2283534)
Outline: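 Differentiated HepaRG cells exposed 48 h in serum-free induction medium, duplicates, eight half-log concentrations from 100 uM in 0.5% DMSO. TIMP1 mRNA by qRT-PCR normalized to ACTB, GAPDH, POLR2A; bidirectional fitting against DMSO.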

[16] = read-out: Tumor necrosis factor receptor 1 (TNFRSF1A), TNFRSF1A (gene 7132); assay: LTEA_HepaRG_TNFRSF1A: Life Technologies and Expression Analysis (LTEA) Assay for Tumor necrosis factor receptor 1 (TNFRSF1A) using HepaRG (AID 2283535)
Outline: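 Differentiated HepaRG cells in serum-free induction medium, exposed 48 h in duplicate to 8 half-log concentrations up to 100 uM in 0.5% DMSO. TNFRSF1A mRNA by Fluidigm TaqMan qRT-PCR, normalized to ACTB, GAPDH, POLR2A; bidirectional fit.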

[17] = read-out: Thyroid Hormone Responsive (THRSP), THRSP (gene 7069); assay: LTEA_HepaRG_THRSP: Life Technologies and Expression Analysis (LTEA) Assay for Thyroid Hormone Responsive (THRSP) using HepaRG (AID 2283536)
Outline: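 Cell model: human HepaRG, approx. 100,000 cells/well, 0.5% DMSO vehicle. Exposure lasts 48 h; phenobarbital 1 mM serves as induction positive control. Gene expression is measured by qRT-PCR against three endogenous control genes.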

[18] = read-out: Cellular tumor antigen p53 (Homo sapiens) (UniProt P04637); assay: LTEA_HepaRG_TP53: Life Technologies and Expression Analysis (LTEA) Assay for Tumor Protein P53 (TP53) using HepaRG (AID 2283537)
Outline: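 HepaRG, 48 h exposure, top 100 uM, half-log 8-point, 0.5% DMSO vehicle, duplicates. Read: TP53 mRNA by TaqMan qRT-PCR, normalised to ACTB/GAPDH/POLR2A; bidirectional fit vs DMSO.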

Measured: AC50

Cellular tumor antigen p53 (Homo sapiens), sequence (P04637 whole entry, looked up): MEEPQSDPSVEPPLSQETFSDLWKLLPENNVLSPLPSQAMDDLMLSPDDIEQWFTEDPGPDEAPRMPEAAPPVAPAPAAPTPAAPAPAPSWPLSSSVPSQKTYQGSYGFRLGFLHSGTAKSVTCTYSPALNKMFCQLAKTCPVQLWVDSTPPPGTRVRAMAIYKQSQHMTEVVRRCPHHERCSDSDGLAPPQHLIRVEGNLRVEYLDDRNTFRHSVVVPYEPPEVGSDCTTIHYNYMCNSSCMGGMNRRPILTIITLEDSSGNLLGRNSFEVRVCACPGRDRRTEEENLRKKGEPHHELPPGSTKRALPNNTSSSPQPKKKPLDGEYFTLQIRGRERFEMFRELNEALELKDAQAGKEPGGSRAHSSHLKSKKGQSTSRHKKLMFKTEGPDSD
Signal transducer and activator of transcription 3 (Homo sapiens), sequence (P40763 whole entry, looked up): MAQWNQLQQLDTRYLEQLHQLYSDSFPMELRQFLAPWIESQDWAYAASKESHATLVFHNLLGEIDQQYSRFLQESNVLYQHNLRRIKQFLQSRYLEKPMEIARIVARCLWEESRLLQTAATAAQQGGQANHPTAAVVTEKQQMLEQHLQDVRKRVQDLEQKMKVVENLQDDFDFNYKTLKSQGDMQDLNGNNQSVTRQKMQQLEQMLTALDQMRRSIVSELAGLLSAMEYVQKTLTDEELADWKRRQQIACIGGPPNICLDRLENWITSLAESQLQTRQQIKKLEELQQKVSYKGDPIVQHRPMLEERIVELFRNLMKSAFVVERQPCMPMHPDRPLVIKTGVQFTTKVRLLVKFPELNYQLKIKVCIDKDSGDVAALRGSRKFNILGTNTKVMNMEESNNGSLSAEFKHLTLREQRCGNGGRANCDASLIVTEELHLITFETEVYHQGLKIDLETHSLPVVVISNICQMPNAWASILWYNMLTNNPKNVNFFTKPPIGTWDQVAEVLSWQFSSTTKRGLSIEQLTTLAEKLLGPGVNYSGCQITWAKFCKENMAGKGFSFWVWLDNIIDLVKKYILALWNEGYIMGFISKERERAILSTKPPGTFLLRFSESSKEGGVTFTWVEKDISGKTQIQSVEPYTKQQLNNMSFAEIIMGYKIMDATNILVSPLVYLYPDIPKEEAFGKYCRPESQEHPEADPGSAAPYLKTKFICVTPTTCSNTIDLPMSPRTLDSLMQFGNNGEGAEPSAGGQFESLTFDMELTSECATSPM
Nuclear factor erythroid 2-related factor 2 (Homo sapiens), sequence (Q16236 whole entry, looked up): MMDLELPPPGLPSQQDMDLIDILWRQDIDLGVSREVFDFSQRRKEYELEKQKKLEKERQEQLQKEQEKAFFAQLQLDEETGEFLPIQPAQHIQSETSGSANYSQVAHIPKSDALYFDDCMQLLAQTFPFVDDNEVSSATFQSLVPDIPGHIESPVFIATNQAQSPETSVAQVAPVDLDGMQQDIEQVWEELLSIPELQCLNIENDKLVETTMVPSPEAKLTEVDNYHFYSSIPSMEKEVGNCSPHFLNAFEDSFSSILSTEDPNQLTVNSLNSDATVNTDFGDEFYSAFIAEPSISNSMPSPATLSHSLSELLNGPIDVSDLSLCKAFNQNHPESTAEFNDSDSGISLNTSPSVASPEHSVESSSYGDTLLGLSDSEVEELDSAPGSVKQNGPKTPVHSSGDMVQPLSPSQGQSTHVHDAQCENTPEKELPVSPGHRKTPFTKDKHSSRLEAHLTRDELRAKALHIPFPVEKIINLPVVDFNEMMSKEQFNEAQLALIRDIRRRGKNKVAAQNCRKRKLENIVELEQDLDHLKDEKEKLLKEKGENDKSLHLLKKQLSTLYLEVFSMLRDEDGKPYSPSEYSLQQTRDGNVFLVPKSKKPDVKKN
Nuclear factor NF-kappa-B p105 subunit (Homo sapiens), sequence (P19838 whole entry, looked up): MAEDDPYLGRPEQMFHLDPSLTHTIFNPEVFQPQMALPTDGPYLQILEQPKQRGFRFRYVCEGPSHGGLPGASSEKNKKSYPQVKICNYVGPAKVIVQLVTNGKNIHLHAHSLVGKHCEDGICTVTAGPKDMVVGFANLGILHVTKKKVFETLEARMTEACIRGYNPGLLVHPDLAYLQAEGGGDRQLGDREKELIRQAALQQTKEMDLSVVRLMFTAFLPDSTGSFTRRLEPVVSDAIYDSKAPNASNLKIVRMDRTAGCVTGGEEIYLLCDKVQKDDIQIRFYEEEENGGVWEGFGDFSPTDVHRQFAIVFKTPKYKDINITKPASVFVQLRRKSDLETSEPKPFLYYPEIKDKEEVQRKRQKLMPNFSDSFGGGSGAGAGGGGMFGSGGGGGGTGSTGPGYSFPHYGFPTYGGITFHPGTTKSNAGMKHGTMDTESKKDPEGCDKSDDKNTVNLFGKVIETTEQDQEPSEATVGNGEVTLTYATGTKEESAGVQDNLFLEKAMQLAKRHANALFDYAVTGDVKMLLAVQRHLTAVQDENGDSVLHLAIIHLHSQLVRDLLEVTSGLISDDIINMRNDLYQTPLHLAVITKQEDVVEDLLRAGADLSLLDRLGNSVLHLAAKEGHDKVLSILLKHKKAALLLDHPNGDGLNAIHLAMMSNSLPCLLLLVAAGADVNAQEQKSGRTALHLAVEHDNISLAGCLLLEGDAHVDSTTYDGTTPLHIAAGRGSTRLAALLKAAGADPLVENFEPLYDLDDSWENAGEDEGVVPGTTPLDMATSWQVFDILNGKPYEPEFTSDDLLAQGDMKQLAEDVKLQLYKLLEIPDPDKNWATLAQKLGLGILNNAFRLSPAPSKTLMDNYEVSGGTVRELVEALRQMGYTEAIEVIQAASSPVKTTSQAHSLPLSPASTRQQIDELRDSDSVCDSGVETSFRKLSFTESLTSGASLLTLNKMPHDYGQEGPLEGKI

O=P1(N(CCCl)CCCl)NCCCO1 (configuration not stated)
inactive: all assays above

CCCCN(CCCC)SN(C)C(=O)Oc1cccc2c1OC(C)(C)C2
not listed: [18]
inactive: all other assays above

CCC(C)(C)c1ccc(O)cc1
inactive: all assays above

ClC(Cl)c1ccccc1
not listed: [18]
inactive: all other assays above

c1nc[nH]n1
active: MYC, MYC (gene 4609) 0.104 µM | [1] 89.9 nM | [8] 106 nM | [14] 0.0948 µM | [15] 12.4 µM
inactive: all other assays above

CCOP(=S)(OCC)SCSCC
not listed: [18]
inactive: all other assays above

O=C(O)C1C(C(=O)O)C2(Cl)C(Cl)=C(Cl)C1(Cl)C2(Cl)Cl (configuration not stated)
inactive: all assays above

CCNc1nc(Cl)nc(NC(C)(C)C)n1
active: [2] 17.4 µM
not listed: [18]
inactive: all other assays above

c1cc2c3c(cccc3c1)CC2
inactive: all assays above

CC(C)(C)OOC(C)(C)C
inactive: all assays above

Nc1cc2c3c(c1)C(c1ccccc1)=N[C@@H](NC(=O)c1cccnc1)C(=O)N3CC2
not listed: [18]
inactive: all other assays above

COCCOCCO
not listed: [18]
inactive: all other assays above

CCCCCCCc1ccc(O)cc1
not listed: [18]
inactive: all other assays above

O=[N+]([O-])c1ccc(Cl)c(Cl)c1
active: [17] 10.8 µM
not listed: [18]
inactive: all other assays above

CCOC(=O)c1ccccc1C(=O)OCC
inactive: all assays above

c1ccc(OP(Oc2ccccc2)Oc2ccccc2)cc1
inactive: all assays above

Cc1ccc(N)cc1N
active: [7] 36.3 µM | [17] 4.89 µM
inactive: all other assays above

CCCCN(CCCC)N=O
inactive: all assays above

CCN(CC)c1ccccc1
inactive: all assays above

CN(C)C(=O)Cl
not listed: [18]
inactive: all other assays above

Cc1ccc([N+](=O)[O-])cc1C
not listed: [18]
inactive: all other assays above

CCOc1ccc(C(C)(C)COCc2cccc(Oc3ccccc3)c2)cc1
inactive: all assays above

Cc1ccc(O)cc1C
not listed: [3] | [9]
inactive: all other assays above

[N-]=[N+]=[N-]
active: MYC, MYC (gene 4609) 80 µM | [7] 71.7 µM | [10] 50 µM | [14] 94.4 µM | [16] 72.6 µM | [17] 50 µM | [18] 81.9 µM
inactive: all other assays above

CCOS(=O)(=O)OCC
not listed: [3]
inactive: all other assays above

CCC1(c2ccccc2)C(=O)N=C(O)NC1=O (configuration not stated)
inactive: all assays above

O=P(Oc1ccccc1)(Oc1ccccc1)Oc1ccccc1
active: [6] 50 µM | [7] 28.4 µM | [9] 21.2 µM | [15] 77.5 µM | TIMP1, TIMP1 (gene 7076) 73.1 µM | [18] 50 µM
inactive: all other assays above
